The supplement of paper PMC4466140

B1: unnamed (peptide)
chain: RKNRAPPQRPRFNRD

Biological target: AgAbp1
Test: SPOT peptide array binding signal intensity (averaged, normalized) (arbitrary units (background-subtracted, floor 0; scale differs between SH3 domains)); higher = stronger binding of the SH3 domain to the peptide
Summary of the method: (§1)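 Binding signal is given in arbitrary units that differ between domains and is the normalized, background-subtracted spot intensity averaged across replicates. Each GST-SH3 fusion from one of four yeast species was made in E. coli BL21(DE3), purified on glutathione Sepharose and incubated at 10 μg/ml overnight at 4°C on cellulose-bound synthetic 15-mer peptides in which cysteines were replaced by serines. Detection used anti-GST antibody, an HRP anti-mouse secondary and luminol, followed by imaging and Genespotter quantification.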

Row | Binder | SPOT peptide array binding signal intensity
1 | B1 | 958

Biological target: AgBbc1
Test: as above
Summary of the method: as §1

Row | Binder | SPOT peptide array binding signal intensity
2 | B1 | 476

Biological target: AgBem1-D1
Test: as above
Summary of the method: as §1

Row | Binder | SPOT peptide array binding signal intensity
3 | B1 | 438

Biological target: AgBzz1-D1
Test: as above
Summary of the method: as §1

Row | Binder | SPOT peptide array binding signal intensity
4 | B1 | 256

Biological target: AgBzz1-D2
Test: as above
Summary of the method: as §1

Row | Binder | SPOT peptide array binding signal intensity
5 | B1 | 154

Biological target: AgCyk3
Test: as above
Summary of the method: as §1

Row | Binder | SPOT peptide array binding signal intensity
6 | B1 | 16

Biological target: AgFus1
Test: as above
Summary of the method: as §1

Row | Binder | SPOT peptide array binding signal intensity
7 | B1 | 501

Biological target: AgHof1
Test: as above
Summary of the method: as §1

Row | Binder | SPOT peptide array binding signal intensity
8 | B1 | 142

Biological target: AgHse1
Test: as above
Summary of the method: as §1

Row | Binder | SPOT peptide array binding signal intensity
9 | B1 | 631

Biological target: AgLsb1
Test: as above
Summary of the method: as §1

Row | Binder | SPOT peptide array binding signal intensity
10 | B1 | 230

Biological target: AgLsb4
Test: as above
Summary of the method: as §1

Row | Binder | SPOT peptide array binding signal intensity
11 | B1 | 131

Biological target: AgMyo5
Test: as above
Summary of the method: as §1

Row | Binder | SPOT peptide array binding signal intensity
12 | B1 | 6.5

Biological target: AgNbp2
Test: as above
Summary of the method: as §1

Row | Binder | SPOT peptide array binding signal intensity
13 | B1 | 3290

Biological target: AgRvs167
Test: as above
Summary of the method: as §1

Row | Binder | SPOT peptide array binding signal intensity
14 | B1 | 7

Biological target: AgSho1
Test: as above
Summary of the method: as §1

Row | Binder | SPOT peptide array binding signal intensity
15 | B1 | 37

Biological target: AgSla1-D1-D2
Test: as above
Summary of the method: as §1

Row | Binder | SPOT peptide array binding signal intensity
16 | B1 | 474

Biological target: AgSla1-D3
Test: as above
Summary of the method: as §1

Row | Binder | SPOT peptide array binding signal intensity
17 | B1 | 52

Biological target: CaAbp1-D1
Test: as above
Summary of the method: as §1

Row | Binder | SPOT peptide array binding signal intensity
18 | B1 | 924

Biological target: CaAbp1-D2
Test: as above
Summary of the method: as §1

Row | Binder | SPOT peptide array binding signal intensity
19 | B1 | 998

Biological target: CaBbc1
Test: as above
Summary of the method: as §1

Row | Binder | SPOT peptide array binding signal intensity
20 | B1 | 1240

Biological target: CaBem1-D1
Test: as above
Summary of the method: as §1

Row | Binder | SPOT peptide array binding signal intensity
21 | B1 | 65.5

Biological target: CaBzz1-D1
Test: as above
Summary of the method: as §1

Row | Binder | SPOT peptide array binding signal intensity
22 | B1 | 1760

Biological target: CaBzz1-D2
Test: as above
Summary of the method: as §1

Row | Binder | SPOT peptide array binding signal intensity
23 | B1 | 1020

Biological target: CaCyk3
Test: as above
Summary of the method: as §1

Row | Binder | SPOT peptide array binding signal intensity
24 | B1 | 342

Biological target: CaFus1
Test: as above
Summary of the method: as §1

Row | Binder | SPOT peptide array binding signal intensity
25 | B1 | 758

Biological target: CaHof1
Test: as above
Summary of the method: as §1

Row | Binder | SPOT peptide array binding signal intensity
26 | B1 | 0.75

Biological target: CaHse1
Test: as above
Summary of the method: as §1

Row | Binder | SPOT peptide array binding signal intensity
27 | B1 | 149

Biological target: CaLsb1
Test: as above
Summary of the method: as §1

Row | Binder | SPOT peptide array binding signal intensity
28 | B1 | 5.5

Biological target: CaLsb4
Test: as above
Summary of the method: as §1

Row | Binder | SPOT peptide array binding signal intensity
29 | B1 | 698

Biological target: CaMyo5
Test: as above
Summary of the method: as §1

Row | Binder | SPOT peptide array binding signal intensity
30 | B1 | 10.2

Biological target: CaNbp2
Test: as above
Summary of the method: as §1

Row | Binder | SPOT peptide array binding signal intensity
31 | B1 | 1750

Biological target: CaRvs167
Test: as above
Summary of the method: as §1

Row | Binder | SPOT peptide array binding signal intensity
32 | B1 | 31.5

Biological target: CaRvs167-3
Test: as above
Summary of the method: as §1

Row | Binder | SPOT peptide array binding signal intensity
33 | B1 | 53

Biological target: CaSho1
Test: as above
Summary of the method: as §1

Row | Binder | SPOT peptide array binding signal intensity
34 | B1 | 423

Biological target: CaSla1-D1-D2
Test: as above
Summary of the method: as §1

Row | Binder | SPOT peptide array binding signal intensity
35 | B1 | 1480

Biological target: CaSla1-D3
Test: as above
Summary of the method: as §1

Row | Binder | SPOT peptide array binding signal intensity
36 | B1 | 15

Biological target: ScAbp1
Test: as above
Summary of the method: as §1

Row | Binder | SPOT peptide array binding signal intensity
37 | B1 | 153

Biological target: ScBbc1
Test: as above
Summary of the method: as §1

Row | Binder | SPOT peptide array binding signal intensity
38 | B1 | 338

Biological target: ScBem1-D1
Test: as above
Summary of the method: as §1

Row | Binder | SPOT peptide array binding signal intensity
39 | B1 | 26

Biological target: ScBzz1-D1
Test: as above
Summary of the method: as §1

Row | Binder | SPOT peptide array binding signal intensity
40 | B1 | 162

Biological target: ScBzz1-D2
Test: as above
Summary of the method: as §1

Row | Binder | SPOT peptide array binding signal intensity
41 | B1 | 16.5

Biological target: ScCyk3
Test: as above
Summary of the method: as §1

Row | Binder | SPOT peptide array binding signal intensity
42 | B1 | 138

Biological target: ScFus1
Test: as above
Summary of the method: as §1

Row | Binder | SPOT peptide array binding signal intensity
43 | B1 | 293

Biological target: ScHof1
Test: as above
Summary of the method: as §1

Row | Binder | SPOT peptide array binding signal intensity
44 | B1 | 1.5

Biological target: ScHse1
Test: as above
Summary of the method: as §1

Row | Binder | SPOT peptide array binding signal intensity
45 | B1 | 1230

Biological target: ScLsb1
Test: as above
Summary of the method: as §1

Row | Binder | SPOT peptide array binding signal intensity
46 | B1 | 248

Biological target: ScLsb2
Test: as above
Summary of the method: as §1

Row | Binder | SPOT peptide array binding signal intensity
47 | B1 | 119

Biological target: ScLsb3
Test: as above
Summary of the method: as §1

Row | Binder | SPOT peptide array binding signal intensity
48 | B1 | 1430

Biological target: ScLsb4
Test: as above
Summary of the method: as §1

Row | Binder | SPOT peptide array binding signal intensity
49 | B1 | 53

Biological target: ScMyo3
Test: as above
Summary of the method: as §1

Row | Binder | SPOT peptide array binding signal intensity
50 | B1 | 22

Biological target: ScMyo5
Test: as above
Summary of the method: as §1

Row | Binder | SPOT peptide array binding signal intensity
51 | B1 | 14.5

Biological target: ScNbp2
Test: as above
Summary of the method: as §1

Row | Binder | SPOT peptide array binding signal intensity
52 | B1 | 4260

Biological target: ScPex13
Test: as above
Summary of the method: as §1

Row | Binder | SPOT peptide array binding signal intensity
53 | B1 | 88.8

Biological target: ScRvs167
Test: as above
Summary of the method: as §1

Row | Binder | SPOT peptide array binding signal intensity
54 | B1 | 238

Biological target: ScSho1
Test: as above
Summary of the method: as §1

Row | Binder | SPOT peptide array binding signal intensity
55 | B1 | 845

Biological target: ScSla1-D1-D2
Test: as above
Summary of the method: as §1

Row | Binder | SPOT peptide array binding signal intensity
56 | B1 | 1900

Biological target: ScSla1-D3
Test: as above
Summary of the method: as §1

Row | Binder | SPOT peptide array binding signal intensity
57 | B1 | 49

Biological target: SpAbp1-D1
Test: as above
Summary of the method: as §1

Row | Binder | SPOT peptide array binding signal intensity
58 | B1 | 917

Biological target: SpBbc1
Test: as above
Summary of the method: as §1

Row | Binder | SPOT peptide array binding signal intensity
59 | B1 | 54

Biological target: SpBzz1-D1
Test: as above
Summary of the method: as §1

Row | Binder | SPOT peptide array binding signal intensity
60 | B1 | 853

Biological target: SpBzz1-D2
Test: as above
Summary of the method: as §1

Row | Binder | SPOT peptide array binding signal intensity
61 | B1 | 9.75

Biological target: SpCyk3
Test: as above
Summary of the method: as §1

Row | Binder | SPOT peptide array binding signal intensity
62 | B1 | 10

Biological target: SpHof1
Test: as above
Summary of the method: as §1

Row | Binder | SPOT peptide array binding signal intensity
63 | B1 | 285

Biological target: SpHof1-2
Test: as above
Summary of the method: as §1

Row | Binder | SPOT peptide array binding signal intensity
64 | B1 | 16.2

Biological target: SpHof1-3
Test: as above
Summary of the method: as §1

Row | Binder | SPOT peptide array binding signal intensity
65 | B1 | 360

Biological target: SpHse1
Test: as above
Summary of the method: as §1

Row | Binder | SPOT peptide array binding signal intensity
66 | B1 | 367

Biological target: SpLsb1
Test: as above
Summary of the method: as §1

Row | Binder | SPOT peptide array binding signal intensity
67 | B1 | 154

Biological target: SpLsb4
Test: as above
Summary of the method: as §1

Row | Binder | SPOT peptide array binding signal intensity
68 | B1 | 793

Biological target: SpMyo1
Test: as above
Summary of the method: as §1

Row | Binder | SPOT peptide array binding signal intensity
69 | B1 | 15.5

Biological target: SpNbp2
Test: as above
Summary of the method: as §1

Row | Binder | SPOT peptide array binding signal intensity
70 | B1 | 726

Biological target: SpPex13
Test: as above
Summary of the method: as §1

Row | Binder | SPOT peptide array binding signal intensity
71 | B1 | 30

Biological target: SpRvs167
Test: as above
Summary of the method: as §1

Row | Binder | SPOT peptide array binding signal intensity
72 | B1 | 98.7

Biological target: SpSla1-D1-D2
Test: as above
Summary of the method: as §1

Row | Binder | SPOT peptide array binding signal intensity
73 | B1 | 61

Biological target: SpSla1-D3
Test: as above
Summary of the method: as §1

Row | Binder | SPOT peptide array binding signal intensity
74 | B1 | 7.5
